# In the supplement of paper PMC10849652:
# The full data set covers some 8,800 targets. This sample favours those with a hit. About 0.5% of all pairs of compound and target were hits. A number with no mark means an inactive call.
# How the values were obtained:
# Experiment in all cases: log2 fold change, soluble protein after heating vs DMSO (PISA); higher = thermal stabilisation; K562 lysate, 10 uM; active = over 0.2 and 3.5 SD of the protein, either way, in both replicates (recomputed)
# erlotinib = compound: C#Cc1cccc(Nc2ncnc3cc(OCCOC)c(OCCOC)cc23)c1 [erlotinib]
# Method in brief: (§1)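 Quantification was by TMTpro 16plex LC-MS/MS with equalised channel sums, applied to the supernatant after 21,000xg for 90 min. Samples were crude K562 extract at 1 mg/mL protein in PBS pH 7.4 with 1 mM MgCl2, treated with 10 μM compound for 30 min, heated for 3 min across 48°C-58°C, pooled and brought to 0.5% NP-40 at 4°C. Values are log-two fold changes in thermal stability relative to solvent controls, from duplicates.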
# [1] = compound: C/C(=N\NC(=O)C1=CC(=CC=C1)S(=O)(=O)N2CCOCC2)/C3=C(C=CC(=C3)Cl)O
# Method in brief: as §1
# [2] = compound: C1=CC(=CC=C1C2=NC3=C(N2)C=C(C=C3)C(=O)N)OC4=CC=C(C=C4)Cl
# Method in brief: as §1
# [3] = compound: C1=CC2=C(C=CC(=C2)/C=C\3/C(=O)NC(=NCC4=CC=CS4)S3)N=C1
# Method in brief: as §1
# [4] = compound: C1=CC2=NC=CN=C2C=C1/C=C/3\C(=O)NC(=O)S3
# Method in brief: as §1
# [5] = compound: C1=CC=C(C=C1)C2=NC(=C(N2)C3=CC=NC=C3)C4=CC(=C(C=C4)Cl)O
# Method in brief: as §1
# [6] = compound: C1=CC=C2C(=C1)C3=NNC4=CC=CC(=C43)C2=O
# Method in brief: as §1
# [7] = compound: C1CCN(C1)C(=O)NC2=CC=CC(=C2)NC3=NC=C(C(=N3)NCCC4=CN=CN4)Br
# Method in brief: as §1
# [8] = compound: C1CN(CCC1(CC2=CC=C(C=C2)Cl)N)C3=NC=NC4=C3C=CN4
# Method in brief: as §1
# IRAK-1-4 Inhibitor I = compound: C1COCCN1CCN2C3=CC=CC=C3N=C2NC(=O)C4=CC(=CC=C4)[N+](=O)[O-] [IRAK-1-4 Inhibitor I]
# Method in brief: as §1
# ibrutinib = compound: C=CC(=O)N1CCC[C@@H](n2nc(-c3ccc(Oc4ccccc4)cc3)c3c(N)ncnc32)C1 [ibrutinib]
# Method in brief: as §1
# [9] = compound: CC(=O)c1cnc2ccc(-c3cc(Cl)c(O)c(Cl)c3)nc2c1N[C@H]1CC[C@H](CN(C)C)CC1
# Method in brief: as §1
# ralimetinib = compound: CC(C)(C)Cn1c(N)nc2ccc(-c3[nH]c(C(C)(C)C)nc3-c3ccc(F)cc3)nc21 [ralimetinib]
# Method in brief: as §1
# [10] = compound: CC(C)(O)CC(=O)NCCn1ccc2ncnc(Nc3ccc(Oc4cccc(C(F)(F)F)c4)c(Cl)c3)c21
# Method in brief: as §1
# [11] = compound: CC(C)C1=C2N=C(C=C(N2N=C1)NCC3=CC=CC=C3)NCCCCCCN
# Method in brief: as §1
# [12] = compound: CC1=C(C(CC(=O)N1)C2=CC=C(C=C2)C(F)(F)F)C(=O)NC3=C(C=C4C(=C3)C=NN4)F
# Method in brief: as §1
# [13] = compound: CC1=C(C2=C(C=C1)C(=O)C3=CC=CC=C3N2CCCN)C
# Method in brief: as §1
# [14] = compound: CC1=C(C=C(C=C1)NC(=O)C2=CC(=CC=C2)C(C)(C)C#N)NC3=CC4=C(C=C3)N=CN(C4=O)C
# Method in brief: as §1
# [15] = compound: CC1=C(C=C(C=C1)NC(=O)C2=CC(=CC=C2)N(C)C)NC(=O)C3=CC=C(C=C3)O
# Method in brief: as §1
# [16] = compound: CC1=CC=C(C=C1)SC2=C3C=C(SC3=CN=C2)C(=O)N
# Method in brief: as §1
# Chain of UniProt Q14934 (Q14934 whole entry, looked up): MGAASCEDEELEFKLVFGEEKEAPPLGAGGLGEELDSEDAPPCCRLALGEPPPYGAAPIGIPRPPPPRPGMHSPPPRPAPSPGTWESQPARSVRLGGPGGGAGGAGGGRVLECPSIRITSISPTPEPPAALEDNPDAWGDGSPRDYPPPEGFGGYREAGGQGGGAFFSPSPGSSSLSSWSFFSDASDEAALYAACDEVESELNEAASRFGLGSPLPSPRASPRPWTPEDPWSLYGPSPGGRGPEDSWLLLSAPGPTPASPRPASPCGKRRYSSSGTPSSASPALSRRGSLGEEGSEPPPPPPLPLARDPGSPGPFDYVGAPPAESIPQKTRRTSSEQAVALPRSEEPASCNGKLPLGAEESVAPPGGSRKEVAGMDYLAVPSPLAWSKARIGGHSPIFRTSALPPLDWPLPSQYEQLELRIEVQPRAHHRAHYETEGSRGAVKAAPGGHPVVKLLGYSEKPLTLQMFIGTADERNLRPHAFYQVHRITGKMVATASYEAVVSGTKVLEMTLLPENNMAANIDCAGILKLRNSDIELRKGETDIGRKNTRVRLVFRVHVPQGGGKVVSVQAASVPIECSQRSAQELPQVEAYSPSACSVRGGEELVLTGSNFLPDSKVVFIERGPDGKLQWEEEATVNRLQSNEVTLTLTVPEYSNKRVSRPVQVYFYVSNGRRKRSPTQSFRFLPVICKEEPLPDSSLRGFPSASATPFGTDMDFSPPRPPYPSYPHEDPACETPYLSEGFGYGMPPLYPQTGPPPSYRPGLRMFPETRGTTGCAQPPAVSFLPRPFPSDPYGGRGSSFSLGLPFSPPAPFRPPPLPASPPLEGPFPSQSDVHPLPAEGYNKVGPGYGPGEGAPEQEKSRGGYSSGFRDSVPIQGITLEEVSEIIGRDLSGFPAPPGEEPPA
# Chain of UniProt B2RTY4 (B2RTY4 whole entry, looked up): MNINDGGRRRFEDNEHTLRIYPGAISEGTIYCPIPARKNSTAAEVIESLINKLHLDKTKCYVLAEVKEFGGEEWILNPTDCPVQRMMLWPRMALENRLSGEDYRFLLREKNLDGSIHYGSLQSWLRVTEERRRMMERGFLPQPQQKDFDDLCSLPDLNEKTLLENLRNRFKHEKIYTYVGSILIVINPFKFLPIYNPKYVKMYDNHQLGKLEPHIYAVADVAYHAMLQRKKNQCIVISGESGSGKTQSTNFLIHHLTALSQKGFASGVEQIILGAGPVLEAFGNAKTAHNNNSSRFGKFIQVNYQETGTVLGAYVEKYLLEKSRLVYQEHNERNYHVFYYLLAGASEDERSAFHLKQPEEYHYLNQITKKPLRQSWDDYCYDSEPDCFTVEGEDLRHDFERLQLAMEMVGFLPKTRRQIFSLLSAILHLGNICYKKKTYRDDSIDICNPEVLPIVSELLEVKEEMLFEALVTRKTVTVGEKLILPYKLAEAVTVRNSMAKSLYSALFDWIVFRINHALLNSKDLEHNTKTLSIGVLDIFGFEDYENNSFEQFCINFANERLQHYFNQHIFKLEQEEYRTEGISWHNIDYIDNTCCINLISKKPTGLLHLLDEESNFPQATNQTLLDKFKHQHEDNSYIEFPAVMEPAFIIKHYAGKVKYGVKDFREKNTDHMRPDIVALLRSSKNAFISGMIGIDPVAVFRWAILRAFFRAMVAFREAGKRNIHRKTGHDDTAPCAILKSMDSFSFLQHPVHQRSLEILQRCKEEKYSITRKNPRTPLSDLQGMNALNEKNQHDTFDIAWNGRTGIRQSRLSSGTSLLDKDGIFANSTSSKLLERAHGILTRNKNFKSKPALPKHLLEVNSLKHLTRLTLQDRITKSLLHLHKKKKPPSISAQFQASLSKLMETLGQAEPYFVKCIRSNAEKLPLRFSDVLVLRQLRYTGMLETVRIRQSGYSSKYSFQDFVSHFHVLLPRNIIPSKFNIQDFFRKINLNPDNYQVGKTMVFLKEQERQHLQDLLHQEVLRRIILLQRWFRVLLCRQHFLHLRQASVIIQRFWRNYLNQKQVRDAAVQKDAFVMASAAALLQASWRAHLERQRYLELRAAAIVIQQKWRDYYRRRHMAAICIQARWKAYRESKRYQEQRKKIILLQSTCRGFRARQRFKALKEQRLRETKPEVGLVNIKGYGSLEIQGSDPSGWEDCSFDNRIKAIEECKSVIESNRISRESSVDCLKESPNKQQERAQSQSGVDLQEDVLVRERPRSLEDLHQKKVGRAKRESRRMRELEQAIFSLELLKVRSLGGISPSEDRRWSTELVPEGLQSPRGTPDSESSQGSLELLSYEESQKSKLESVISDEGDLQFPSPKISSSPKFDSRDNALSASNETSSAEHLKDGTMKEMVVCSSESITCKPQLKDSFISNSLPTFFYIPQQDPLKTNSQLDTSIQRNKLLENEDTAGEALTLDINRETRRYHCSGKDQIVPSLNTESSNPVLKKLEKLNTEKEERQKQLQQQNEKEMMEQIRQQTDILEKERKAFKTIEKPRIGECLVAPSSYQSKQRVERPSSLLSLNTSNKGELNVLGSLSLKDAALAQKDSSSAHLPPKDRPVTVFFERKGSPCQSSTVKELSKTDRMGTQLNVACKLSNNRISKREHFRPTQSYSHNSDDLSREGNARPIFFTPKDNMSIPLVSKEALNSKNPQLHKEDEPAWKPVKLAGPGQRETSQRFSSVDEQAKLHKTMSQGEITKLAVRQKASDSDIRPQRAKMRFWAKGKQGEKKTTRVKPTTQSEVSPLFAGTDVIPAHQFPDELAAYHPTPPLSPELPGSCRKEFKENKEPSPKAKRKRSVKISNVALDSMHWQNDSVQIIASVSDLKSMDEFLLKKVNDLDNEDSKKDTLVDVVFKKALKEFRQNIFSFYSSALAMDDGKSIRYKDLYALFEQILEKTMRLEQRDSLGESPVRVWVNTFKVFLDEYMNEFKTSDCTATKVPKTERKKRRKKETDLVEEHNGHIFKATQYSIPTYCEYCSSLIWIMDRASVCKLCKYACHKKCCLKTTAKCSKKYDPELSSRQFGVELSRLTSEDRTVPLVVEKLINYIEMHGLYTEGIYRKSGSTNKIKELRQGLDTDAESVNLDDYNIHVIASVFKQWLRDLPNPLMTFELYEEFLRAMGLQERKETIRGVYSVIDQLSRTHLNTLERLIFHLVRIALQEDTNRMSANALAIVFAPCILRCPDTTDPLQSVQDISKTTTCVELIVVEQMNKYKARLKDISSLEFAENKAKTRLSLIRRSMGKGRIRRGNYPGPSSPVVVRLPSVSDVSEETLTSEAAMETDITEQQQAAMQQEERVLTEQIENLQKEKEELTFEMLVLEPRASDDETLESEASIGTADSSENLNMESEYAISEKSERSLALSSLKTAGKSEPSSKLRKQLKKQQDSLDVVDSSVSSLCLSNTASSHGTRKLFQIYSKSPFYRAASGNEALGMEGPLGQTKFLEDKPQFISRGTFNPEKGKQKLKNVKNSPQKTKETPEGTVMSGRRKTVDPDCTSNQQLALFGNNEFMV
# Chain of UniProt Q6IBW4 (Q6IBW4 whole entry, looked up): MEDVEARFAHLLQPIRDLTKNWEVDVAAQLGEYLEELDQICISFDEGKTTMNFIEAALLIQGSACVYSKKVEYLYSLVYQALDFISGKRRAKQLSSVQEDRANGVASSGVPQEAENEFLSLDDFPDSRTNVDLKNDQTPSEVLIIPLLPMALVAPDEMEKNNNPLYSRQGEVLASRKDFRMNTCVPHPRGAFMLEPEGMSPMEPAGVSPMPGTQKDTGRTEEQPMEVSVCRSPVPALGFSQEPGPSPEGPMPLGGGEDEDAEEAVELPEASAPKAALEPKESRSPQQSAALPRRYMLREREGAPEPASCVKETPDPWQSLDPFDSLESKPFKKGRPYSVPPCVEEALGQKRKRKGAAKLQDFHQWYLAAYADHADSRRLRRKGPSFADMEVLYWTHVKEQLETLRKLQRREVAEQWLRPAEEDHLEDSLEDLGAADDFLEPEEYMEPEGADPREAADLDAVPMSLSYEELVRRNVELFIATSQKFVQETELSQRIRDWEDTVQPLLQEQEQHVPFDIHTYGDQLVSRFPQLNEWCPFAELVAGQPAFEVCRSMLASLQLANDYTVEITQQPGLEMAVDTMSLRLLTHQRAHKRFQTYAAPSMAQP
# Chain of UniProt P53370 (P53370 whole entry, looked up): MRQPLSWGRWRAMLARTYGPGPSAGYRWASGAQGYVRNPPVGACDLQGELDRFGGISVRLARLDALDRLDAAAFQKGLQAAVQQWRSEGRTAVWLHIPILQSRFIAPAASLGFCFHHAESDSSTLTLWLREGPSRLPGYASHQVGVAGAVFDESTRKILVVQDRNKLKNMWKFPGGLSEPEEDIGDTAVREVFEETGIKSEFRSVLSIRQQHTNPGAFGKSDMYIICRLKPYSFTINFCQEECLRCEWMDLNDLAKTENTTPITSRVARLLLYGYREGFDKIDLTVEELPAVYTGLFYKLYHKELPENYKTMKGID
# Chain of UniProt Q9BTC8 (Q9BTC8 whole entry, looked up): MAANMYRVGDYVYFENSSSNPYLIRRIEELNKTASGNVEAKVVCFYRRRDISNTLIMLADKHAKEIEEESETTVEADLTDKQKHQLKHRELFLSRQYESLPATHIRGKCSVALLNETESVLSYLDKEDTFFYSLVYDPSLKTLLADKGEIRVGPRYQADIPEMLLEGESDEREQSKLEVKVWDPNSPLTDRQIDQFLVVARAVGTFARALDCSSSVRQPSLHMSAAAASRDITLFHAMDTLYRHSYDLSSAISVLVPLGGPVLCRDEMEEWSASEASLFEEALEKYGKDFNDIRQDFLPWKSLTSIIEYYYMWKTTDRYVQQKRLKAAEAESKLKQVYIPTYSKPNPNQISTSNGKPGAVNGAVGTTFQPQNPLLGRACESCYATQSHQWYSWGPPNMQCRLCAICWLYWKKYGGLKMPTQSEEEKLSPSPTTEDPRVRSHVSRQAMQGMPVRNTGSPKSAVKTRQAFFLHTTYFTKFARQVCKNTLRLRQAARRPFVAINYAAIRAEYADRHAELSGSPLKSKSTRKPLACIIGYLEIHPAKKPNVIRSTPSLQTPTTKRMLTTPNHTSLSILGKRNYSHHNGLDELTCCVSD
# Chain of UniProt O60829 (O60829 whole entry, looked up): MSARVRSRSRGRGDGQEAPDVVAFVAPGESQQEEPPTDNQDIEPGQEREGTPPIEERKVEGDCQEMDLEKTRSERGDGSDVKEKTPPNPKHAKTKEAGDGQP
Target,log2 fold change (erlotinib),log2 fold change [1],log2 fold change [2],log2 fold change [3],log2 fold change [4],log2 fold change [5],log2 fold change [6],log2 fold change [7],log2 fold change [8],log2 fold change (IRAK-1-4 Inhibitor I),log2 fold change (ibrutinib),log2 fold change [9],log2 fold change (ralimetinib),log2 fold change [10],log2 fold change [11],log2 fold change [12],log2 fold change [13],log2 fold change [14],log2 fold change [15],log2 fold change [16]
PANK4 (UniProt Q9NVE7),0.013,-0.012,0.003,0.051,0.033,0.003,-0.052,-0.002,0.018,0.018,0.039,0.001,0.023,-0.008,0.036,-0.01,-0.024,-0.001,-0.005,-0.005
NSA2 (UniProt O95478),-0.015,-0.15,0.009,-0.102,-0.05,-0.002,-0.016,0.157,0.109,-0.006,0.154,0.068,0.012,0.082,0.01,-0.043,0.223,–,-0.155,-0.027
NEBL isoform 2 (UniProt O76041),0,0.081,0.045,0.012,0.016,0.015,0.003,-0.007,-0.006,-0.005,-0.04,0.015,-0.038,0.027,0.027,-0.012,-0.028,0,0.011,-0.013
MTA3 (UniProt Q9BTC8),0.025,-0.051,0.02,-0.022,-0.078,-0.046,0,0.004,0.025,0.012,-0.048,-0.023,0.009,0.062,0.01,-0.047,0.031,-0.053,-0.052,-0.018
NFAT5 isoform 5 (UniProt O94916),-0.06,-0.012,0.016,-0.036,0.049,-0.008,-0.012,-0.006,0.02,0.047,-0.027,-0.029,-0.017,0.129,0.003,0.112,-0.008,-0.081,-0.004,0.032
NCAPH2 (UniProt Q6IBW4),-0.031,-0.085,0.011,-0.012,0.026,0,-0.005,-0.038,0.042,0.009,-0.033,-0.01,0.066,-0.091,0.028,-0.017,0,0.01,0.055,0.011
NUDT6 (UniProt P53370),-0.01,0.113,-0.02,-0.518 (active),–,-0.008,0.111,-0.06,0.06,0.032,–,–,0.065,-0.033,0.054,–,0.169,0.011,-0.042,–
NPLOC4 (UniProt I3L3I1),–,–,–,–,-0.029,–,–,-0.128,0.046,–,-0.022,–,–,–,–,–,-0.169,0.447,–,–
MYO9A isoform 4 (UniProt B2RTY4),0.074,0.008,-0.125,-0.045,0.153,-0.007,-0.05,–,–,-0.059,-0.057,0.016,0.022,0.068,0.03,-0.031,-0.142,-0.037,0.043,-0.005
NR3C1 isoform 3 (UniProt P04150),0.061,-0.019,-0.058,-0.075,0.09,0.044,–,0.047,-0.064,-0.059,-0.168,-0.019,-0.076,0.04,0.008,-0.031,0.104,0.024,-0.033,0.055
MTHFD1 (UniProt V9GZ32),–,–,–,–,–,–,–,–,–,–,–,0.045,–,–,–,-0.18,–,–,–,0.088
PANK2 (UniProt Q9BZ23),–,-0.012,–,-0.019,0.011,-0.078,-0.044,-0.008,-0.06,0.14,-0.056,0.001,-0.069,-0.047,–,-0.073,-0.126,-0.046,-0.002,0.023
NTMT1 (UniProt S4R338),–,–,–,–,–,–,–,–,–,–,–,-0.182,–,–,–,–,–,–,–,0.058
PARD3B (UniProt Q8TEW8),0.025,–,-0.084,–,–,–,–,–,–,–,–,–,–,–,0.091,–,0.071,–,–,–
NUDT5 (UniProt C9JYY9),0.098,–,-0.157,–,–,–,–,-0.069,0.034,–,–,–,–,–,-0.111,-0.05,–,–,–,–
NUMB isoform 2 (UniProt P49757),–,–,–,–,–,0.304,–,–,–,0.021,–,–,0.059,0.12,–,0.154,-0.245,–,-0.062,–
PAGE4 (UniProt O60829),-0.423,–,0.098,–,0.034,0.015,–,-0.068,-0.095,-0.034,0.056,-0.029,0.028,-0.077,0.072,–,-0.014,0.04,0.078,0.004
NUB1 (UniProt H7C5N1),–,–,–,–,–,0.163,–,–,–,0.183,–,–,0.133,-0.146,–,–,–,–,-0.131,–
NSUN7 (UniProt Q8NE18),-0.037,-0.271,0.019,-0.095,0.198,-0.031,-0.087,-0.026,-0.042,0.068,0.076,-0.025,0.168,-0.137,0.042,–,–,0.102,-0.009,-0.017
NDUFAF5 (UniProt Q5TEU4),-0.001,0.027,0.016,0.021,-0.022,0.009,0.11,0.193,-0.056,0.07,-0.007,0.021,-0.011,-0.008,-0.029,–,0.043,0.076,-0.026,-0.048
NRIP1 (UniProt P48552),0.031,–,0,–,-0.033,0.024,–,–,–,0.114,-0.018,-0.055,-0.05,-0.165,-0.007,0.093,-0.217,0.175,-0.005,-0.102
NFATC4 isoform 2 (UniProt Q14934),–,-0.627 (active),–,-0.132,-0.064,–,-0.224,-0.07,-0.012,–,-0.053,-0.075,–,–,–,-0.067,-0.057,0.125,–,-0.063
